Source: PubChem
Most compounds without a hit are left out; they make up all but 2% or so of the library.
Jurkat NFkB inh = inhibitors of the PMA/ionomycin-induced NF-kB reporter in Jurkat cells | PMA/ionomycin-induced NF-kB luciferase reporter, luminescence | inhibition, % at 4 µM | 330,000 compounds, 0.53% hits | AID 435003; in the data active means inhibition above about 50%
COUP-TFII inh = blocks human COUP-TFII nuclear receptor | inhibition, % at 8.6 µM | P24468 | 370,000 compounds, 0.7% hits | HEK293T NGFI-A luciferase reporter, luminescence;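 active means inhibition above a per-plate cutoff, mean inhibition of test wells between control levels plus 3 SD, cut at about 38% in these data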;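 further: cells cotransfected with COUP-TFII expression vector driving the NGFI-A reporter; 0% = median of COUP-TF2 test wells and 100% = reporter-only cells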
Target sequence (P24468 whole entry, looked up): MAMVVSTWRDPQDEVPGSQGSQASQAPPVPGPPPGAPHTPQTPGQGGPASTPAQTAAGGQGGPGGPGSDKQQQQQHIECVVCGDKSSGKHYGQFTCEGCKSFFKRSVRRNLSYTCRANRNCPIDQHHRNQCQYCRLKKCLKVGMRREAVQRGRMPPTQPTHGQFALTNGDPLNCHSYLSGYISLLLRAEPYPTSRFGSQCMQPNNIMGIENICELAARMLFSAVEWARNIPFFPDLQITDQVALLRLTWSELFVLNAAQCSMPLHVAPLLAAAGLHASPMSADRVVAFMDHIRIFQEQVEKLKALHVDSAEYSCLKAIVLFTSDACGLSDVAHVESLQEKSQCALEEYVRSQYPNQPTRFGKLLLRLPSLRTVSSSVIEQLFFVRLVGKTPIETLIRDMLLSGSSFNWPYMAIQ
697 NFkB inh = lowers PMA/ionomycin-induced NF-kB signal in 697 B cells. 330,000 compounds, 0.33% hits. inhibition, % at 4 µM. 697 B-cell NF-kB luciferase reporter, 16 h. AID 435022; in the data active means inhibition above about 35%
GalR3 antag = antagonists of human GalR3 | inhibition, % at 3 µM | AID 651719 | 360,000 compounds, 0.44% hits | HEK293 GalR3-CNG cAMP membrane potential fluorescence; galR3 body fused to GalR1 C-terminus | O60755;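 active means inhibition above the screen-wide average plus 3 SD, cut at about 13% in these data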;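 further: forskolin and galanin both at EC90 stimulate the cells; cAMP rise reported by CNG channel membrane potential dye signal; 0% = forskolin plus galanin with DMSO and 100% = forskolin alone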
Gli-Sufu antag = antagonists of Gli-Sufu signaling. 340,000 compounds, 0.74% hits. inhibition, % at 5 µM. Sufu-KO-LIGHT fibroblasts, Gli luciferase reporter luminescence;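 active means inhibition above about 55%, limit read from the data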;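 further: 0% = DMSO-treated cells and 100% = wells with medium but no cells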
Gli antag conf = Gli-SUFU antagonism confirmation, single concentration; shares compounds with Gli-Sufu antag; Sufu-KO-LIGHT cells, Gli luciferase reporter, luminescence; 2,500 compounds, 40% hits; inhibition, % at 5 µM;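 active means mean inhibition at 5 µM reaching about 45%, limit read from the data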;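 further: plate controls were DMSO-treated cells for no effect and wells lacking cells for full effect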
Gli cytotox = counter-screen for Gli-SUFU antagonists: cytotoxicity | Sufu-KO-LIGHT cells cytotoxicity, ATP luminescence | shares compounds with Gli-Sufu antag | cytotoxicity, % at 5 µM | AID 651994 | 2,500 compounds, 32% hits;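 active means mean cytotoxicity at 5 µM above about 25%, limit read from the data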;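 further: cells exposed to compound overnight for roughly 16 to 18 hours; plate controls were DMSO wells with cells for no effect and medium without cells for full effect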
Wnt3a cs = inhibits Wnt3a reporter, counter-screen for Gli-SUFU antagonists; shares compounds with Gli-Sufu antag; Wnt-LIGHT cells, Wnt3a-driven luciferase reporter, luminescence; inhibition, % at 6.25 µM; 2,500 compounds, 20% hits; AID 651995;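 active means mean inhibition above about 25%, limit read from the data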
An asterisk follows results filed as active; . = no result given.

SMILES	Jurkat NFkB inh	COUP-TFII inh	697 NFkB inh	GalR3 antag	Gli-Sufu antag	Gli antag conf	Gli cytotox	Wnt3a cs
O=C(Cc1ccc(S(=O)(=O)N2CCOCC2)s1)Oc1ccc(F)cc1	-8	4	5	-2	96*	9	25	9
CS(=O)(=O)Cc1ccc(C(=O)NCC2(N3CCCCC3)CCCCC2)cc1	-14	4	14	-3	52	29	17	0
C[C@@H]1CCN(C2CC2)S(=O)(=O)c2c(cccc2N2CCC[C@@H]2C)O1	.	9	.	.	.	.	.	.
Cc1cccc(NC(=O)n2ccc3ccc(-c4ccc5cc[nH]c5c4)cc32)c1	.	-1	.	.	.	.	.	.
CCOC(=O)C1CCN(C(=O)C(C)(C)NC(=O)Nc2ccc(Cl)cc2Cl)CC1	.	3	.	.	.	.	.	.
CCCCCN1CCCCC(NC(=O)c2cccc(F)c2)C1=O (stereo not given)	.	-5	.	.	.	.	.	.
CCOC(=O)C1=CN(Cc2ccco2)S(=O)(=O)N(CC)C1c1cccc(OC)c1 (stereo not given)	.	9	-5	-5	52	10	22	-16
Cn1c(=O)c2c(ncn2CC(=O)OCC(=O)Nc2ccccc2)n(C)c1=O	-14	8	4	-2	13	.	.	.
CCN1CCN(CCCCSc2ccccc2)CC1	-8	.	-8	.	.	.	.	.
COC(=O)[C@]12C[C@H](CC(=O)NCC34CC5CC(CC(C5)C3)C4)C(=O)N(Cc3ccc4c(c3)OCO4)C1=C[C@H](C(C)C)O[C@@H]2C1CC1	.	7	.	.	.	.	.	.
O=C(Nc1ccc(Cl)cc1)Nc1nnc(-c2ccncc2)s1	.	20	.	5	74*	72*	25*	70*
CCOc1ccc(NS(=O)(=O)c2ccc(C(=O)N3CCCCC3)cc2)cc1	6	18	-9	-3	55*	27	29*	-19
Cc1ccc(OCCOC(=O)c2cc(S(=O)(=O)N3CCCCC3)ccc2N2CCOCC2)cc1	10	14	-29	-8	55*	65*	28*	3
COc1ccc2c(c1)CCCN2C(=O)C1CCCN(S(=O)(=O)c2cccc3ccccc23)C1 (stereo not given)	.	24	.	.	.	.	.	.
CC(C)(C)c1ccc(CN2C3=NCCCN3c3ccccc32)cc1	27	8	-53	-7	69*	60*	25	15
CN1/C(=C\C(=O)COC(=O)CN2C(=O)C3CC=CCC3C2=O)C(C)(C)c2ccccc21 (stereo not given)	-1	-17	-9	1	9	.	.	.
COC(=O)c1cccc(-c2noc(-c3ccccc3F)n2)c1	-35	-23	-89	1	-96	.	.	.
CSc1ccccc1C(=O)Nc1nc2ccccc2[nH]1	-55	-27	-56	-1	-61	.	.	.
Cn1c(C2CCCN2C(=O)OC(C)(C)C)n[nH]c1=S (stereo not given)	1	-2	35	-5	54	12	6	-2
O=C1C[C@@H](O)[C@H](O)c2cccc(O)c21	.	14	.	.	.	.	.	.
CC(Oc1ccccc1)C(=O)Nc1ccc(C(N)=O)cc1 (stereo not given)	-7	-6	-4	-3	52	19	4	-10
CCCCCCCCCCCC1N=C(N)NC(CCCO)=C1C(=O)OC (stereo not given)	.	11	.	0	78*	23	10	27*
CCOc1ccc(-n2c(SCC(=O)Nc3cc(C)c(NC(=O)c4ccccc4)cc3OC)nnc2-c2ccncc2)cc1	.	-4	.	.	.	.	.	.
O=C(Nc1cccc(Cl)c1)Nc1nnc(-c2ccncc2)s1	9	9	-107	-8	57*	61*	19	69*
O=[N+]([O-])c1ccc(/C=[N+](\[O-])[C@@H]2CCCC[C@@H]2/[N+]([O-])=C/c2ccc([N+](=O)[O-])o2)o1	9	13	17	-9	76*	67*	-2	21
SMILES	Jurkat NFkB inh	COUP-TFII inh	697 NFkB inh	GalR3 antag	Gli-Sufu antag	Gli antag conf	Gli cytotox	Wnt3a cs
CCOC(=O)C(=CNc1cc(Cl)c(-c2ccco2)c(Cl)c1)C(=O)OCC	7	16	5	-4	60*	13	7	-12
O=C(O)c1ccc(N2C(=O)C3C4c5ccccc5C(Br)(c5ccccc54)C3C2=O)cc1 (stereo not given)	-3	12	9	-3	66*	17	10	6
Nc1nc(N2CCN(C(c3ccccc3)c3ccccc3)CC2)n[nH]1	8	-10	13	1	66*	31	22	-15
COc1ccc2nc3sc(C(=O)N4CCN(C)CC4)cc3cc2c1	-14	-7	-3	-2	94*	9	23	1
CC(C)N(C(=S)Nc1cccc(S(=O)(=O)N(C)C)c1)c1ccccc1	-2	5	-9	2	55	12	1	-27
CCc1cc(=O)oc2cc(C)cc(OCC(=O)N[C@@H](CSCc3ccccc3)C(=O)O)c12	3	-5	6	2	57*	23	-3	3
CC(=O)c1cccc(NC(=O)CSc2ccc(-c3sc(C)nc3C)nn2)c1	30	9	7	-3	2	.	.	.
O=C(c1cc(F)cc(F)c1)N1CCCC(c2nc(-c3cccs3)no2)C1 (stereo not given)	.	-3	.	.	.	.	.	.
O=C(NNC(=O)c1cccc(Cl)c1)NNC(=O)c1cccc(Cl)c1	5	-3	-3	-1	53	12	-12	-12
Cc1[nH]n(-c2ccccc2)c(=O)c1N=Nc1ccccc1O	27	25	-20	-4	55	55*	34*	74*
COC(=O)c1cc(-c2ccc(Oc3ccccc3)cc2)c(=O)n2c1CCC2	.	-12	.	.	.	.	.	.
O=C(NCc1ccccc1Cl)O[C@H]1CC[C@@]23CCCN2C(=O)CCC[C@H]3C1	.	-6	.	.	.	.	.	.
CCOc1ccc(/C(C)=N/N2C(=O)C(CC(=O)Nc3ccc(OC)cc3[N+](=O)[O-])SC2=Nc2cccc(C)c2C)cc1 (stereo not given)	-10	-2	-39	0	-22	.	.	.
CCOC(=O)N1CCN(C(=O)c2ccccc2NC(=O)c2ccc(C(C)(C)C)cc2)CC1	-10	8	-2	-5	-5	.	.	.
COc1ccccc1C(=O)NC(=S)Nc1ccc(N2CCN(C(=O)c3ccco3)CC2)cc1	2	23	-70	-3	33	.	.	.
CN1N=C(N)c2cn(C3OC(COP(=O)(O)O)C(O)C3O)c3ncnc1c23 (stereo not given)	.	-17	.	-6	89*	86*	63*	71*
CCOC(=O)[C@@]12CN(C(=O)OC(C)(C)C)CC=C1N(Cc1ccc(OC)cc1)C(=O)[C@H]2CC(=O)N1CCN(C(=O)C2CC2)CC1	.	-14	.	.	.	.	.	.
Cc1cccc[n+]1CC(=O)/C=C1\N(C)c2ccccc2C1(C)C	43	33	2	-7	63*	61*	24	31*
